Source: publication PMC7862700, “An all-to-all approach to the identification of sequence-specific readers for epigenetic DNA modifications on cytosine”

Key:
Test in all cases: DAPPL (digital affinity profiling via proximity ligation, sequencing); 10 mM Tris-HCl pH 7.5, 50 mM NaCl, 1 mM DTT, 4% glycerol, room temperature, 30 min; GST-TFs on glutathione beads, 16-mer random dsDNA library, 0.1% formaldehyde crosslink after washing; high values mean tight binding
Settings in all cases: protein: recombinant; tags: N-terminal GST; dsDNA, one strand shown
FLI1 = biological target: T1, FLI1 (Homo sapiens, UniProt Q01543 1-452)
T1 sequence: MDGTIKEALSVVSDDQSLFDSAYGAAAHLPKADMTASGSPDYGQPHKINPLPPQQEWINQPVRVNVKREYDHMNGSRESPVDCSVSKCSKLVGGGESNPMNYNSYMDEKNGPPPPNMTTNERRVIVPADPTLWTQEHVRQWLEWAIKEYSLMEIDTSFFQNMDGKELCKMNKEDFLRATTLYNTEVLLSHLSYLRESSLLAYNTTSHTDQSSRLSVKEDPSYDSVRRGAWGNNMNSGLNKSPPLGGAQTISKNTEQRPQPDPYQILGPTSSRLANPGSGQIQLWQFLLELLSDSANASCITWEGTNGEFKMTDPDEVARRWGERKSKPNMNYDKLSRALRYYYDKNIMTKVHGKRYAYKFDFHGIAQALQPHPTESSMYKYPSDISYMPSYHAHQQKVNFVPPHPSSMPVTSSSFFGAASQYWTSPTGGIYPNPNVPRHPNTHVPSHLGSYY
Procedure, shortened: (§1)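 GST fusions of human transcription factors were expressed in yeast and captured with glutathione beads. Once given DNA barcodes and pooled alongside a tag-only sample, they were incubated for 30 min at room temperature with 200 nmole of a random double-stranded 16-mer DNA library in Tris/NaCl/DTT/glycerol buffer, then washed, crosslinked (0.1% formaldehyde), proximity-ligated, PCR-amplified and sequenced on an Illumina NextSeq500. The binding signal of each hexamer is its read frequency for a factor divided by its frequency for the tag-only sample.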

ELK1 = biological target: T2, ELK1 (Homo sapiens, UniProt P19419 1-428)
T2 sequence: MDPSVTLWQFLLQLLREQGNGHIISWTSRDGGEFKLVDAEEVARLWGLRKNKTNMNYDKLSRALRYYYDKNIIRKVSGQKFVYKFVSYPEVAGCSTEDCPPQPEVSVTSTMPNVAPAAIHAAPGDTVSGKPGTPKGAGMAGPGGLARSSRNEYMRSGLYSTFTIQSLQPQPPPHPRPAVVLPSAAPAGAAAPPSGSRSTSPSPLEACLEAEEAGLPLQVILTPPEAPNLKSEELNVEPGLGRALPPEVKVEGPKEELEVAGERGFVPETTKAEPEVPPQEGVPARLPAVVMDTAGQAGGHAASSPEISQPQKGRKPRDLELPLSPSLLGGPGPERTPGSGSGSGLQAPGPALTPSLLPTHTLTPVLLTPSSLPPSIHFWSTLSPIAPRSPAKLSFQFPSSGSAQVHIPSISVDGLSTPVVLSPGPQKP
Procedure, shortened: as §1

ERG = biological target: T3, ERG (Homo sapiens, UniProt P11308 1-479)
T3 sequence: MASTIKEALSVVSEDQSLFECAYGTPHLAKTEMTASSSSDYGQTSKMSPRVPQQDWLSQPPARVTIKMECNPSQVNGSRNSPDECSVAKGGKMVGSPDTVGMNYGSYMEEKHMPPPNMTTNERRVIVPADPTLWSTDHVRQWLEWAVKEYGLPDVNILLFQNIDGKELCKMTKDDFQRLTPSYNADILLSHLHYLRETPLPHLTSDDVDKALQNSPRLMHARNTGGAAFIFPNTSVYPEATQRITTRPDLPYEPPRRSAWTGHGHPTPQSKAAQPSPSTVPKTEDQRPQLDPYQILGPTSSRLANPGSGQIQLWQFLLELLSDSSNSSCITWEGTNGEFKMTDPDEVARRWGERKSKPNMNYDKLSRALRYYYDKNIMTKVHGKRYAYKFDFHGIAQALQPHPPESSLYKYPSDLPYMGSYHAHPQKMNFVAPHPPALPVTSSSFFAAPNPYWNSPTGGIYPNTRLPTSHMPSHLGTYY
Procedure, shortened: as §1

EHF = biological target: T4, EHF (Homo sapiens, UniProt Q9NZC4 1-300)
T4 sequence: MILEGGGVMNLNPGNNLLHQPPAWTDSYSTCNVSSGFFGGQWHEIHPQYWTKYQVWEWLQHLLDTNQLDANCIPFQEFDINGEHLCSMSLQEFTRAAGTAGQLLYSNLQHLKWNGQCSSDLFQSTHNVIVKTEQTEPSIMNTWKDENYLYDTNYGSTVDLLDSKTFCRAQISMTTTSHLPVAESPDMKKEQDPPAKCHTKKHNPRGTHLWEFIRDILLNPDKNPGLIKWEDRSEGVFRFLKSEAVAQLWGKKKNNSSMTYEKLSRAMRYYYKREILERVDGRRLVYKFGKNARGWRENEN
Procedure, shortened: as §1

SPI1 = SPI1 (Homo sapiens, UniProt P17947 1-270)
Procedure, shortened: as §1

SPIB = SPIB (Homo sapiens, UniProt Q01892 1-262)
SPIB, sequence (Q01892 whole entry): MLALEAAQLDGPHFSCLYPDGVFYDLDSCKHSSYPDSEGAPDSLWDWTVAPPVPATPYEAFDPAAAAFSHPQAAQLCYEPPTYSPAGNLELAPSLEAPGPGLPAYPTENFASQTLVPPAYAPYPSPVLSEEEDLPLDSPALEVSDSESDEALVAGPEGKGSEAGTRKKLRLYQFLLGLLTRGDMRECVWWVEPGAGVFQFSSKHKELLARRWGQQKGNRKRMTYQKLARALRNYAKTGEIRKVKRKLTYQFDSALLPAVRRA
Procedure, shortened: as §1

FEV = biological target: T5, FEV (Homo sapiens, UniProt Q99581 1-238)
T5 sequence: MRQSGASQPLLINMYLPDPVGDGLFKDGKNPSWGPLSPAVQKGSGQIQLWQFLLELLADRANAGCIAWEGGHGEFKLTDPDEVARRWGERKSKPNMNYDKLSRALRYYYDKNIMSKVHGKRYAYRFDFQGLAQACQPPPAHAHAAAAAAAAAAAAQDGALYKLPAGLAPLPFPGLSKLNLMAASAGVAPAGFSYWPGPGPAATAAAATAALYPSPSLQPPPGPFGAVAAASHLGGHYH
Procedure, shortened: as §1

ETV5 = ETV5 (Homo sapiens, UniProt P41161 1-510)
ETV5, sequence (P41161 whole entry): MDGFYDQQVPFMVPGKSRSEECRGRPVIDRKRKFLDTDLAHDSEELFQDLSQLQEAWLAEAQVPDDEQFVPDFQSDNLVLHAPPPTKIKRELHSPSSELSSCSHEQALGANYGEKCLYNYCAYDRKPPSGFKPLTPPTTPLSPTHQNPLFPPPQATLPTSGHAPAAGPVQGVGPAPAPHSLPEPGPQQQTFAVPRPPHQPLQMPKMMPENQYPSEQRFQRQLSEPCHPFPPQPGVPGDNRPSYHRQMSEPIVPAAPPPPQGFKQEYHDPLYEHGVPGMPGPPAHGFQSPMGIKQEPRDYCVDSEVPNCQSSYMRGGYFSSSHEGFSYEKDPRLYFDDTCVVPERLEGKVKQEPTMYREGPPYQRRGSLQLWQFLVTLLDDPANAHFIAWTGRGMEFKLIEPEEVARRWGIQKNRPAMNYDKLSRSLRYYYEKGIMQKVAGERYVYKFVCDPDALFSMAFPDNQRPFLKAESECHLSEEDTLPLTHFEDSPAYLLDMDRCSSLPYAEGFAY
Procedure, shortened: as §1

SPIC = biological target: T6, SPIC (Homo sapiens, UniProt Q8N5J4 1-248)
T6 sequence: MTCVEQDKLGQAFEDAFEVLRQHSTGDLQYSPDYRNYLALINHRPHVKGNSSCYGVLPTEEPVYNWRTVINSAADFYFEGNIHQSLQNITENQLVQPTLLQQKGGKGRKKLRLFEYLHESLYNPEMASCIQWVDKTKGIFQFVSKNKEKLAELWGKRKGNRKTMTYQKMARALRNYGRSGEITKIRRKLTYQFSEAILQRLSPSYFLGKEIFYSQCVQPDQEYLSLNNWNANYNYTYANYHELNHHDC
Procedure, shortened: as §1

ELF4 = ELF4 (Homo sapiens, UniProt Q99607 1-663)
ELF4, sequence (Q99607 whole entry): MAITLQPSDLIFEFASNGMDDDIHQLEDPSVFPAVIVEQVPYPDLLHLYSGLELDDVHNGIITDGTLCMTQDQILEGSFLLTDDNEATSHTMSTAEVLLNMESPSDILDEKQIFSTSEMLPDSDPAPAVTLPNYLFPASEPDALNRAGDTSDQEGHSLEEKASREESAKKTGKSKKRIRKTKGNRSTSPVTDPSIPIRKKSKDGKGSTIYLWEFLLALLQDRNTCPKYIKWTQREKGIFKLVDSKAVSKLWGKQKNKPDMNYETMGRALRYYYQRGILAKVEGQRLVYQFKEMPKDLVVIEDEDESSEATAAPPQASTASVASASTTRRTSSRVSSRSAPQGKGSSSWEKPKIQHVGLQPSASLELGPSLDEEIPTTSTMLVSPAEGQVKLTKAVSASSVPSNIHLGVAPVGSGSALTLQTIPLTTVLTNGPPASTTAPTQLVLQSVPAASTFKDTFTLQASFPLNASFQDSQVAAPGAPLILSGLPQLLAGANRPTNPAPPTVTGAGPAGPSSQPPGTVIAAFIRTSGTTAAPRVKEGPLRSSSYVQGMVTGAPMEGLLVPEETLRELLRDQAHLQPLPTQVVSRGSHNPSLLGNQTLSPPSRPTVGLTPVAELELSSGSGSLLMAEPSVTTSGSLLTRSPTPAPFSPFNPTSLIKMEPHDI
Procedure, shortened: as §1

ETV1 = ETV1 (Homo sapiens, UniProt P50549 1-477)
ETV1, sequence (P50549 whole entry): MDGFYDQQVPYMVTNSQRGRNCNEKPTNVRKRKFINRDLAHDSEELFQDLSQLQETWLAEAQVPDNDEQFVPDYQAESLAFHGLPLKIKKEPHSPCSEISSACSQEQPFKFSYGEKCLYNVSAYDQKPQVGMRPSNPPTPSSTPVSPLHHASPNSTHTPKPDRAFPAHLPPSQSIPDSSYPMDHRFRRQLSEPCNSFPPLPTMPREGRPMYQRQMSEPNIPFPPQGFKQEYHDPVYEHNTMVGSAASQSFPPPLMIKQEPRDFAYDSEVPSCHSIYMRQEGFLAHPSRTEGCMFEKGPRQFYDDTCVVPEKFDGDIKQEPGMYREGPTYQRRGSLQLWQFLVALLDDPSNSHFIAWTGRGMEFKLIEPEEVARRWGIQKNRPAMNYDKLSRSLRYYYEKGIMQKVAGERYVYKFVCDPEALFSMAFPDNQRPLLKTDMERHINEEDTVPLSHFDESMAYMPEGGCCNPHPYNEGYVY
Procedure, shortened: as §1

ETV3L = biological target: T7, ETV3L (Homo sapiens, UniProt Q6ZN32 1-361)
T7 sequence: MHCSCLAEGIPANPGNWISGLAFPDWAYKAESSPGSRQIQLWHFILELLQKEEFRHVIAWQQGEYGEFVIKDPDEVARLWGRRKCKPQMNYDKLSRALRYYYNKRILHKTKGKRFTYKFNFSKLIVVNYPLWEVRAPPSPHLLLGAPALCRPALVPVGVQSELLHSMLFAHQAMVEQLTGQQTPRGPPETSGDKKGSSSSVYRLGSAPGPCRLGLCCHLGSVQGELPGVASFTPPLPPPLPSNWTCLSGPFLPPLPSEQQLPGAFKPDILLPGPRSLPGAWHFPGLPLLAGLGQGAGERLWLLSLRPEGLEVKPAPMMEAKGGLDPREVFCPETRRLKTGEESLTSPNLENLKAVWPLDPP
Procedure, shortened: as §1

ELF5 = biological target: T8, ELF5 (Homo sapiens, UniProt Q9UKW6-2 1-255)
T8 sequence: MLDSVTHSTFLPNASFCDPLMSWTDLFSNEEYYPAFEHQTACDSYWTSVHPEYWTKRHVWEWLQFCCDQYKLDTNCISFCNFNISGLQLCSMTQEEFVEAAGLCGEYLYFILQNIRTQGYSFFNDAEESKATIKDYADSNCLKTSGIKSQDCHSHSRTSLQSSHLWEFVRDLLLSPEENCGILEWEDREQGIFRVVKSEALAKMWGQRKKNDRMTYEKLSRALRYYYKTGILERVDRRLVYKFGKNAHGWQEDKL
Procedure, shortened: as §1

ETV3 = biological target: T9, ETV3 (Homo sapiens, UniProt P41162-2 1-143)
T9 sequence: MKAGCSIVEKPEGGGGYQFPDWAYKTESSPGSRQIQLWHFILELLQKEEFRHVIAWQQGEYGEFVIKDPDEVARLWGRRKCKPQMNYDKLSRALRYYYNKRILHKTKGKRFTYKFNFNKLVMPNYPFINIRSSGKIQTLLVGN
Procedure, shortened: as §1

ETV6 = ETV6 (Homo sapiens, UniProt P41212 1-452)
ETV6, sequence (P41212 whole entry): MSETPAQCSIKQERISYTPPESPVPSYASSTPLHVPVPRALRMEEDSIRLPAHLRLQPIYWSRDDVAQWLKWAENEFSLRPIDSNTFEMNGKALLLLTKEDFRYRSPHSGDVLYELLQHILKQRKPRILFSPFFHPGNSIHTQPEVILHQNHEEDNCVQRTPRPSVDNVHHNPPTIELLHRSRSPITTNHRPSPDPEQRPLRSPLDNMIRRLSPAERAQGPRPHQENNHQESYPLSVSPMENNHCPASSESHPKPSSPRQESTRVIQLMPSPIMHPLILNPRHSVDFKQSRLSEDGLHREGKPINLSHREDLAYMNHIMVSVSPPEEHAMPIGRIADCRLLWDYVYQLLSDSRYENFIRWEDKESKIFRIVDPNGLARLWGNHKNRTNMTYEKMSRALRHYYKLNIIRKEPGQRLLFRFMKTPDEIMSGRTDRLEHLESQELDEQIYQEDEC
Procedure, shortened: as §1

Sequence | binding signal (FLI1) | binding signal (ELK1) | binding signal (ERG) | binding signal (EHF) | binding signal (SPI1) | binding signal (SPIB) | binding signal (FEV) | binding signal (ETV5) | binding signal (SPIC) | binding signal (ELF4) | binding signal (ETV1) | binding signal (ETV3L) | binding signal (ELF5) | binding signal (ETV3) | binding signal (ETV6)
AGTGAC | 1.07 fold enrichment (6-mer frequency, TF over GST control) | 1 fold enrichment (6-mer frequency, TF over GST control) | 1.1 fold enrichment (6-mer frequency, TF over GST control) | 1.08 fold enrichment (6-mer frequency, TF over GST control) | 1.33 fold enrichment (6-mer frequency, TF over GST control) | 1.04 fold enrichment (6-mer frequency, TF over GST control) | 1.11 fold enrichment (6-mer frequency, TF over GST control) | 1.05 fold enrichment (6-mer frequency, TF over GST control) | 1.04 fold enrichment (6-mer frequency, TF over GST control) | 1.05 fold enrichment (6-mer frequency, TF over GST control) | 1.03 fold enrichment (6-mer frequency, TF over GST control) | 1.1 fold enrichment (6-mer frequency, TF over GST control) | 1.11 fold enrichment (6-mer frequency, TF over GST control) | 1.1 fold enrichment (6-mer frequency, TF over GST control) | 1.11 fold enrichment (6-mer frequency, TF over GST control)
AGTGTA | 1.03 fold enrichment (6-mer frequency, TF over GST control) |  |  | 1.02 fold enrichment (6-mer frequency, TF over GST control) | 1.24 fold enrichment (6-mer frequency, TF over GST control) |  | 1.01 fold enrichment (6-mer frequency, TF over GST control) | 1.05 fold enrichment (6-mer frequency, TF over GST control) | 1.19 fold enrichment (6-mer frequency, TF over GST control) |  |  |  |  |  | 1.03 fold enrichment (6-mer frequency, TF over GST control)
